From PubChem BioAssay AID1578 (Sanford-Burnham Center for Chemical Genomics, 2009)
Values joined by “and” are separate entries in the source; they are usually repeats but may differ in a detail not shown here. Equal entries are not always repeated. Among all 290,000 compounds or so, about 3,000 (1%) were called active. Cut-off read from the data, not from the text of the source: active = inhibition mostly above about 36% (no sharp cut-off); inactive = mostly below about 34%. What follows is part of a selection rich in actives, with near analogues and random picks from the rest.

assay: NOD1 signaling inhibitors, primary screen, cell-based, luminescence, uHTS (AID 1578); details: NOD1-driven NF-kB luciferase reporter cells, at 4 µM, hits give high values;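 note: HEK-293T reporter cells stimulated with the NOD1 agonist gamma-tri-DAP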

| Compound | inhibition |
| --- | --- |
| COC(=O)C1=Nc2ccccc2/C1=C\c1c(O)n(-c2ccc(OC)cc2)c(=O)[nH]c1=O | 9.9% (inactive) |
| C=CCn1c(O)c(/C=C2/C=CC=N2)c(=O)[nH]c1=O | -27.6% (inactive) |
| O=C1CC(c2ccccc2)CC(O)=C1C=NCCN1CCN(C(=O)Cc2ccccc2)CC1 (centres undefined) | 8.5% (inactive) |
| C[C@H]1CCC[C@H](O)CCCCCc2cc(O)cc(O)c2C(=O)O1 | 71.9% (active) |
| CC1CCC(C(C)C)C(OC(=O)Cn2c(COc3ccccc3)[n+](C)c3ccccc32)C1 (centres undefined) | -12.8% (inactive) |
| CC(C)=CCc1c(O)cc2c(c1O)C(=O)CC(c1ccc(O)cc1)O2 (centres undefined) | 5.8% (inactive) |
| O=P(Nc1ccccc1)(Nc1ccccc1)Oc1ccccc1 | -0.3% (inactive) |
| O=C(COc1ccccc1)NCCc1cnc[nH]1 | 3.5% (inactive) |
| COc1cc2c(cc1OC)-c1c(OC)c(OC)c(OC)c3ccnc(c13)C2=O | 25.5% (inactive) |
| CC1CCC(C(C)C)C(OC(=O)COC(=O)c2ccccc2N)C1 (centres undefined) | 79.2% (active) |
| O=C(CN1CC(c2ccccc2)CC1=O)Nc1ccc(F)cc1 (centres undefined) | -14.5% (inactive) |
| COc1ccccc1[As](=O)(O)CC(O)COc1ccc(Cl)cc1Cl (centres undefined) | -11% (inactive) |
| CN(C)c1ccc(C(=O)N/N=C/C23CC[C@@H](O)CC2(O)CC[C@@H]2[C@@H]3CCC3(C)C(C4=CC(=O)OC4)CCC23O)cc1 (some centres undefined) | 45% (active) |
| Cc1cccn2c(NCC3CCCO3)c(C(C)C)nc12 (centres undefined) | 2.9% (inactive) |
| Cc1nn(Cc2ccccc2Cl)c(Cl)c1C(=O)OCC(=O)NCc1ccco1 | 2.8% (inactive) |
| CC12CC[C@H]3[C@@H](CCC4(O)C[C@H](O)CCC34/C=N/NC(=O)c3ccccc3F)C1(O)CCC2C1=CC(=O)OC1 (some centres undefined) | -9.8% (inactive) |
| CC(C)c1ccc(N2C(=O)NC(=O)/C(=C/C=C/c3ccco3)C2=O)cc1 | 56.9% (inactive) |
| c1ccc2c(c1)CNc1ccccc1O2 | -9% (inactive) |
| CN1CCN(/N=C/c2c[nH]c3ccccc23)CC1 | -2.1% (inactive) |
| COc1ccc(CC(=O)N2C[C@H]3C[C@@H](C2)c2cccc(=O)n2C3)cc1 | 24.2% (inactive) |
| Cc1c(N)c(C)c([N+](=O)[O-])c(C)c1[N+](=O)[O-] | 69.5% (active) |

| Compound | inhibition |
| --- | --- |
| CC1(C)C[C@H]2C=C(C=O)[C@]3(C=O)C[C@]3(C)[C@H]2C1 | 106% (active) |
| COc1cccc([C@@]2(O)CCCC[C@@H]2CN(C)C)c1 | -1.9% (inactive) and 1.4% (inactive) |
| O=c1cccc2n1CC1CC2CN(Cc2c(F)cccc2Cl)C1 (centres undefined) | -7.2% (inactive) |
| O=[N+]([O-])c1ccc(N2CCCNCC2)c2ncccc12 | -0.2% (inactive) |
| COc1ccc(N=Cc2c(O)n(C)c(=O)n(C)c2=O)cc1 | -13.4% (inactive) |
| Cc1c(N=Nc2c(O)n(-c3ccc(Br)cc3)c(=O)[nH]c2=O)c(=O)n(-c2ccccc2)n1C | -1.1% (inactive) |
| Cc1cccnc1-n1c(-c2ccco2)nc2ccccc2c1=O | -8.5% (inactive) |
| Cc1c(P(=S)(c2ccccc2)c2ccccc2)[n+]2ccccc2n1C | -18.7% (inactive) |
| COc1ccc(CCC(=O)N2C[C@H]3C[C@@H](C2)c2cccc(=O)n2C3)cc1 | 53.1% (active) |
| Cc1[nH]c2ccccc2c1C(=O)C(=O)N1CCC2(CC1)OCCO2 | -23.7% (inactive) |
| COc1cccc(NP(=O)(Oc2ccccc2)Oc2ccccc2)c1 | -28.2% (inactive) |
| Cc1cc(C=C2C(=O)NC(=O)NC2=O)c(C)n1-c1ccc2c(c1)OCO2 | 55.3% (inactive) |
| O=C(Nc1ccc(Cl)cc1C(=O)c1ccccc1)c1ccc(Br)o1 | 37.5% (inactive) |
| COc1ccc(C(=O)N/N=C/C23CC[C@@H](O)CC2(O)CC[C@@H]2[C@@H]3CCC3(C)C(C4=CC(=O)OC4)CCC23O)cc1 (some centres undefined) | 12.5% (inactive) |
| O=C(/C=C/c1ccccc1)NCCc1cnc[nH]1 | 32.6% (active) |
| CC1CCC(C(C)C)C(OP(N)(=O)c2ccccc2)C1 (centres undefined) | 12.7% (inactive) |
| COC(=O)c1ccccc1NC(=O)N1C[C@@H]2C[C@@H](C1)c1cccc(=O)n1C2 | -15.8% (inactive) |
| COc1ccc(Cl)cc1C(=O)C1CCCN(Cc2cnc(C)s2)C1 (centres undefined) | -27.2% (inactive) |
| Cc1nc2cc(C(F)(F)F)ccc2n1C1CCN(Cc2nnnn2CCc2ccccc2)CC1 | -27.2% (inactive) |
| O=C(c1ccco1)c1cn(Cc2ccccc2Cl)c2ccccc12 | 19.5% (inactive) |
| COc1ccc(S(=O)(=O)NC(CC(=O)N2CCC3(CC2)OCCO3)C(C)C)cc1 (centres undefined) | -3.9% (inactive) |

| Compound | inhibition |
| --- | --- |
| O=C1NC(=O)N(CCc2ccc(F)cc2)C(=O)/C1=C/C=C/c1ccccc1 | 42.2% (active) |
| COC(=O)C1=Nc2ccccc2/C1=C\c1c(O)n(-c2ccc(Br)cc2)c(=O)[nH]c1=O | 56.2% (inactive) |
| COc1cc2c(cc1OC)[C@@H]1C(=O)c3ccc4c(c3O[C@@H]1CO2)C[C@H](C(C)C)O4 | 58.9% (active) |
| CCc1ccccc1NC(=O)N1C[C@H]2C[C@@H](C1)c1cccc(=O)n1C2 | 54.5% (active) |
| O=c1[nH]c(=O)n(-c2ccccc2)c(O)c1/C=C1/C(c2ccccc2)=Nc2ccccc21 | 81.6% (active) |
| Cc1cccc(C)c1NC(=O)c1cccn(Cc2ccc3c(c2)OC(F)(F)O3)c1=O | 21.8% (inactive) |
| C[C@H]1CCCC(=O)CCCCCc2cc(O)cc(O)c2C(=O)O1 | 10.7% (inactive) |
| Cc1cccnc1-n1c(-c2ccccc2)nc2ccccc2c1=O | -2.5% (inactive) |
| COc1ccc(OC)c(NP(=O)(Oc2ccccc2)Oc2ccccc2)c1 | -6.6% (inactive) |
| O=C(NC1(C(F)(F)F)Oc2ccc(Cl)cc2O1)N1CCC2(CC1)OCCO2 (centres undefined) | 5% (inactive) |
| O=C(C1CCCN(S(=O)(=O)c2cccc3nsnc23)C1)N1CCC2(CC1)OCCO2 (centres undefined) | -9.3% (inactive) |
| Cn1cnnc1Sc1cc(N2CCNCC2)ccc1[N+](=O)[O-] | -17.2% (inactive) |
| Cc1cccc(NP(=O)(Oc2ccccc2)Oc2ccccc2)c1C | -22.3% (inactive) |
| COC(=O)C1CN(C#N)N(c2ccc(Cl)cc2)C12c1ccccc1-c1ccccc12 (centres undefined) | -10.3% (inactive) |
| CCOc1ccc(-n2c(O)c(N=Nc3ccc([N+](=O)[O-])cc3)c(=O)[nH]c2=O)cc1 | -17.8% (inactive) |
| CCCCn1c(O)c(/C=C2/C=CC=N2)c(=O)[nH]c1=O | -7.3% (inactive) |
| COc1ccc(-n2nc(C(=O)NCC(=O)N3CCC4(CC3)OCCO4)c3ccccc3c2=O)cc1 | -47.4% (inactive) |
| COc1ccc(CCN(C)Cc2ccc(F)cc2F)cc1OC | -4.5% (inactive) |
| CC(C)C(=O)Nc1nnc(CCN(CCc2nnc(NC(=O)C(C)C)s2)[N+](=O)[O-])s1 | 0.8% (inactive) |
| Cc1ccc2c(c1)C1CN(C)CCC1N2C(=S)Nc1cccnc1 (centres undefined) | -34% (inactive) |
| O=c1[nH]c(=O)n(Cc2ccccc2Cl)c(O)c1/C=C1/C=CC=N1 | 47.1% (active) |

| Compound | inhibition |
| --- | --- |
| CCCC(C)n1[nH]c(=O)c2c1NC(=O)CSC2c1ccccc1 (centres undefined) | -4.2% (inactive) |
| COc1ccc(CNCCc2c(C)[nH]c3ccc(OC(F)(F)F)cc23)c(OC)c1 | 5.5% (inactive) |
| O=c1c2ccccc2nc(-c2ccccc2)n1-c1ccccc1O | -8.3% (inactive) |
| O=C(NCc1ccccc1)c1cccn(Cc2ccccc2)c1=O | 2.3% (inactive) |
| CN(C)CC1CSCCC1(O)c1ccccc1 (centres undefined) | -5.3% (inactive) |
| Clc1cccc(Cl)c1C1N2CCCN12 (centres undefined) | 8.1% (inactive) |
| O=[N+]([O-])c1ccc(NC2CCN(Cc3ccccc3)CC2)c2ccncc12 | -6.9% (inactive) |
| O=C(Nc1ccccc1)c1cccn(Cc2ccccc2)c1=O | 23% (inactive) |
| Cc1cc(C=C2C(=O)NC(=S)NC2=O)c(C)n1-c1ccc2c(c1)OCO2 | 104% (active) |
| C[C@H]1O[C@@H](O[C@H]2[C@@H](O)C[C@H](O[C@H]3[C@@H](O)C[C@H](O[C@H]4CC[C@@]5(C)[C@H](CC[C@@H]6[C@@H]5CC[C@]5(C)[C@@H](C7=CC(=O)OC7)CC[C@]65O)C4)O[C@@H]3C)O[C@@H]2C)C[C@H](O)[C@@H]1O | 105% (active) |
| CC(C)c1ccc(N2C(=O)NC(=O)/C(=C\C=C\c3ccco3)C2=O)cc1 | 78.9% (active) |
| O=[N+]([O-])c1ccc(Nc2ccccc2)cc1 | 26.1% (inactive) |
| Cc1ccccc1-n1c(O)c(C=NCCN2CCOCC2)c(=O)[nH]c1=O | -5.7% (inactive) |
| CNCC(C)c1ccccc1 (centres undefined) | -8.7% (inactive) |
| O=c1[nH]c(=O)n(-c2ccccc2)c(O)c1N=Nc1ccc(Br)cc1 | 60.1% (active) |
| CC(=NCCCN1CCOCC1)c1c(O)n(-c2ccccc2C)c(=O)[nH]c1=O | -51.5% (inactive) |
| Cc1ccc2c(c1)CCCN2N=O | -27.4% (inactive) |
| CC(C)c1oc(=O)cc2c1[C@@H](O)[C@H]1OC(=O)[C@@]3(C)C[C@@H](O)[C@@H](O)[C@@]2(C)C13 (some centres undefined) | 96.2% (active) |
| CCC(=NCCCn1ccnc1)c1c(O)n(-c2ccc(OC)cc2)c(=O)[nH]c1=O | -8.6% (inactive) |
| O=C(Nc1ccc(C(F)(F)F)cc1)c1cccn(Cc2ccc3c(c2)OC(F)(F)O3)c1=O | 59.7% (active) |
| COc1cc(C(=O)N/N=C/C23CC[C@@H](O)CC2(O)CC[C@@H]2[C@@H]3CCC3(C)C(C4=CC(=O)OC4)CCC23O)ccc1O (some centres undefined) | -5.4% (inactive) |
